Compounds with a hit are over-represented: about 27% of the library has one in this group of screens.
CYP2C19 act = human CYP2C19 activators, primary screen, biochemical, luminescence | activation factor at 5 µM | AID 1025, 2008 | recombinant CYP2C19, luciferin-H EGE luminescence; active compounds read high; 0 = fully inhibited enzyme, 1 = untreated enzyme | 96,000 tested, under 10 active | Cytochrome P450 2C19 (Homo sapiens), P33261;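 active = activation factor of at least 2 at 5 µM in the primary screen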;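 also: 0 = wells with 2.5 mM tranylcypromine and 1 = vehicle-only wells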
Target sequence (P33261 whole entry, looked up): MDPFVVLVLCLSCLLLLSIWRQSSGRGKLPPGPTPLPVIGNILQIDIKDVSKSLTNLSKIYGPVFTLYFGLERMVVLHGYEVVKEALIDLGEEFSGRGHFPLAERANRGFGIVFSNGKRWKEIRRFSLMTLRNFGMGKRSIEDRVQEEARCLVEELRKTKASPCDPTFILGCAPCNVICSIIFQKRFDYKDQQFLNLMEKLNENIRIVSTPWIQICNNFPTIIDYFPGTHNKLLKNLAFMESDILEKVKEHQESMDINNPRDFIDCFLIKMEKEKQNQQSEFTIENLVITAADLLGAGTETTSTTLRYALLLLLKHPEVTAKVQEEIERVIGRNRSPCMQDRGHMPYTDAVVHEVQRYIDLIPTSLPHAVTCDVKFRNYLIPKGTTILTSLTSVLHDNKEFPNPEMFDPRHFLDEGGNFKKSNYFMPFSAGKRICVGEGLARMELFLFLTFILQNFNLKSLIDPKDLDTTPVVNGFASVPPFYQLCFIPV
CYP2C9 inh = blockers of cytochrome P450 2C9 activity – biochemical, luminescence, ADME assay, primary screen; P11712; CYP2C9 Supersomes, luciferin-H conversion; inhibition, % at 5 µM; hit rate 20% among 96,000;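 active = blocking of liver enzyme CYP2C9 beyond about 50% at 5 µM, limit read from the data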
CYP2C19 inh = blockers of cytochrome P450 2C19 activity – biochemical, luminescence, ADME assay, primary screen; CYP2C19 Supersomes, luciferin-H EGE luminescence, 30 min; inhibition, % at 5 µM; hit rate 21% among 96,000;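 active = CYP2C19 inhibition above a set limit at 5 µM in the primary screen, cut at about 50% in these data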;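 also: plate controls were negative control wells for no effect and 2.5 mM tranylcypromine positive control for full effect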
CYP2C9 activ = human CYP2C9 activators, primary screen, biochemical, luminescence | recombinant CYP2C9, luciferin-H conversion; active compounds read high; factor 1 = untreated enzyme, 0 = blocked | activation factor at 5 µM | hit rate 1.4% among 96,000;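 active = activation factor of 2 or more for CYP2C9 at a 5 µM dose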;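 also: 0 = sulfaphenazole-blocked wells and 1 = vehicle-only wells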
Cav3 T inh = Cav3.2 calcium influx blockers – cell-based, Fluo-4 calcium fluorescence, FDSS, MLSMR library, primary screen; Voltage-dependent T-type calcium channel subunit alpha-1H (Homo sapiens), O95180; Cav3.2-expressing cells; active compounds read low; B-score at 10 µM; hit rate 4% among 100,000;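 active = single-dose well whose peak fluorescence ratio is a statistical outlier from its plate by either plate-standardised score or position-corrected B-score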
* = called active by the depositor; nt = no result shown.

SMILES | CYP2C19 act | CYP2C9 inh | CYP2C19 inh | CYP2C9 activ | Cav3 T inh
CCn1cc(C(=O)NC2CC3CCC2C3)c(=O)c2ccc(C)nc21 (stereo not given) | 0.9 | 2 | 13 | 1 | nt
O=C(COC(=O)c1cnccn1)c1ccccc1 | 0.9 | 82* | 8 | 0.2 | 0.39
CCN(CC)CCCN1CC(O)=C(c2nc3ccccc3s2)C1=N | 1.1 | -12 | -8 | 1.1 | 0.25
O=C(Nc1ccc2c(c1)OCO2)C1CCCCN1S(=O)(=O)c1ccc(F)cc1 (stereo not given) | 0 | 63* | 100* | 0.4 | -0.019
CCOC(=O)c1ccc(CSc2n[nH]c(C)n2)o1 | 0.3 | 20 | 65* | 0.8 | 0.33
COc1ccc(-c2c([C@H]3[C@H]4C=CC[C@@H](C)[C@@H]4C(=O)N3Cc3ccccc3)ccc3ccccc23)cc1OC | nt | nt | nt | nt | -1.4
CCc1nc2c(cnn2-c2ccc(F)cc2)c(=O)n1-c1ccc(N2CCC(C)CC2)cc1 | 0.5 | 12 | 50* | 0.9 | -1.1
CC1=C(C(=O)OCC2CCCO2)C(c2cccc(O)c2)NC(=O)N1 (stereo not given) | 0.3 | 20 | 67* | 0.8 | 0.88
COCCCNC(=O)Cn1nnc(-c2ccc(NC(=O)c3ccccc3F)cc2)n1 | nt | nt | nt | nt | 0.81
Cc1c(Cl)ccc2c1NC(=O)C21NC(CCC(N)=O)[C@H]2C(=O)N(c3ccc(Cl)cc3)C(=O)[C@H]21 (stereo not given in full) | 0.4 | 70* | 57* | 0.3 | 0.075
N#Cc1c(N)nc2c(c1-c1cccnc1)CCCCC2 | 1.1 | -43 | -6 | 1.4 | 1.4
Brc1ccc(C2C3=C(Nc4ncnn42)c2ccccc2OC3c2ccncc2)cc1 (stereo not given) | 0.4 | 89* | 55* | 0.1 | -4.9*
CC12CCC(C(=O)Nc3ccccc3)(C/C1=N\O)C2(C)C (stereo not given) | 0.2 | 1 | 78* | 1 | -0.14
Cc1noc(C)c1COC(=O)Cc1ccc(Cl)c(Cl)c1 | 0.7 | 12 | 32 | 0.9 | nt
COC(=O)c1ccccc1NC(=O)C1CCCN(S(=O)(=O)c2ccc(F)cc2)C1 (stereo not given) | 0.1 | 80* | 90* | 0.2 | -2.3
O=C(Nc1nnc(SCc2ccc(Cl)cc2)s1)C1CCCO1 (stereo not given) | 0.5 | 73* | 49 | 0.3 | -2.3
Cc1ccc(-c2cc(C(F)F)nc(NCc3cccnc3)n2)cc1 | nt | nt | nt | nt | -4.4*
CN(c1ccc(OCc2nnc(-c3ccccc3)o2)cc1)S(=O)(=O)c1ccccc1 | 0.1 | 98* | 94* | 0 | -3.5
O=C(Nc1nc(-c2ccc(Cl)s2)cs1)c1ccccc1 | 1.1 | -7 | -6 | 1.1 | -0.44
CCCOc1cc(CC(=O)NCc2ccco2)ccc1OC | 0.3 | 63* | 71* | 0.4 | 1.7
COc1ccccc1C(=O)Nc1ncc2c(n1)CC(c1ccco1)CC2=O (stereo not given) | 0.4 | 29 | 56* | 0.7 | -0.16
CC(=O)Nc1ccc(S(=O)(=O)N2CCOCC2)cc1 | nt | nt | nt | nt | 0.019
Cc1cc(SCCC(=O)O)nc2ccccc12 | 1.2 | -25 | -17 | 1.2 | -0.0026
O=C(c1ccco1)N1CCN(C(=O)C2Cc3ccccc3CN2S(=O)(=O)c2ccc(F)cc2)CC1 (stereo not given) | 0.2 | 38 | 76* | 0.6 | 1.2
COCCn1ccc(O)c(Cc2ccc(Cl)cc2)c1=O | 0.7 | 15 | 30 | 0.8 | 0.54
CC1CN(CCc2ccccc2)c2nc3c(c(=O)[nH]c(=O)n3C)n2C1 (stereo not given) | 0.3 | 57* | 74* | 0.4 | 1.2
COc1cccc(C(=O)Nc2nc(-c3ccc4c(c3)OCO4)cs2)c1 | 0.8 | 48 | 15 | 0.5 | -1.7
COc1cc2c(cc1OC)C1=NC(=O)CN1C(SCc1ccc(C)cc1)=N2 | 1 | 0 | -4 | 1 | 0.78
CCSc1nc2c(c(=O)[nH]1)C(c1ccncc1)C(C(=O)OC(C)C)=C(C)N2 (stereo not given) | 0.1 | 57* | 90* | 0.4 | 0.52
Cc1ccc(S(=O)(=O)Nc2cc(C(=O)Nc3cc(C)cc(C)c3)ccc2Cl)cc1 | 0.4 | 80* | 57* | 0.2 | -5.3*
